BCLXL inh: Bcl-xL (human) inhibition; Q07817; GST-Bcl-xL / FITC-Bim BH3 peptide fluorescence polarization; inhibition, % at 10.9 µM; 320,000 compounds, 0.7% hits; AID 2129;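 active = inhibition above the mean of all tested compounds plus 3 SD, cutoff set per campaign, cut at about 30% in these data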;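 note: 0% = DMSO wells and 100% = unlabeled Bim-BH3 peptide competitor; inhibitors lower millipolarization by displacing the labeled peptide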
Target sequence (Q07817 whole entry, looked up): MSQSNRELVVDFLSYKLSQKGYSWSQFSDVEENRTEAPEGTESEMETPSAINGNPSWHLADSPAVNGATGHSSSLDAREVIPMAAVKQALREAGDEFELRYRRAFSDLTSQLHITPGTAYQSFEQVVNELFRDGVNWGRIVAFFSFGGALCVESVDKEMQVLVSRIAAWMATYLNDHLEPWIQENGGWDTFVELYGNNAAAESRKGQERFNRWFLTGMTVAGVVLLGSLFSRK
GLD-1 RNA inh: GLD-1-TGE RNA interaction inhibition (C. elegans) | Q17339 | purified GLD-1 + fluorescein TGE RNA, fluorescence polarization | inhibition, % at 5.96 µM | 320,000 compounds, 0.44% hits;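 active = percent inhibition above a per-plate cutoff, the plate mean of test compounds plus 3 SD, cut at about 30% in these data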;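 note: 0% = DMSO wells with GLD-1 and probe and 100% = wells lacking GLD-1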
Mcl-1 Bim block: human Bim-Mcl-1 interaction inhibition; inhibition, % at 10 µM; Q07820; 190,000 compounds, 0.1% hits; AID 1009; Bead-based flow cytometry, Bim peptide-Mcl-1 binding; in the data active = inhibition above about 40%;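 note: 0% = no compound tracer wells and 100% = peptide blocker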
Target sequence (Q07820 whole entry, looked up): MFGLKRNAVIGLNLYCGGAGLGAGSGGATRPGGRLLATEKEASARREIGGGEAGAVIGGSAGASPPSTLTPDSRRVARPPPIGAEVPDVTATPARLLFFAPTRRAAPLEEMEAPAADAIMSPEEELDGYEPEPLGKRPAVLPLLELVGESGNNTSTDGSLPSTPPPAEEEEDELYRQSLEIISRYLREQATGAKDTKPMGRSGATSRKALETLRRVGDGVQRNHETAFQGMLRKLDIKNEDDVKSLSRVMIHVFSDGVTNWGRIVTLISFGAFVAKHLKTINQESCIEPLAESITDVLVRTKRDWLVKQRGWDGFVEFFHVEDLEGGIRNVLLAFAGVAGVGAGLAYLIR
Mcl1-Noxa inh: Mcl-1/Noxa interaction inhibition | 220,000 compounds, 1.5% hits | inhibition, % at 21.7 µM | TR-FRET Mcl-1/Noxa peptide binding, 2 h | Q07820;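 active = compounds that cut the protein-peptide binding signal by more than 50% relative to plate controls in a single-dose test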;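 note: His-tagged Mcl-1 with rhodamine Noxa BH3 peptide and terbium anti-His antibody; 0% = Mcl-1 plus Noxa peptide wells and 100% = peptide-only wells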
MCL1-BIM inh: MCL1-BIM-BH3 interaction inhibition (human) | Q07820 | GST-MCL1 / FITC-Bim-BH3 fluorescence polarization | inhibition, % at 10.9 µM | 320,000 compounds, 0.68% hits | AID 2057;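 active = inhibition above the mean inhibition of all tested compounds plus 3 SD, set per campaign, cut at about 40% in these data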;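 note: 0% = DMSO wells and 100% = unlabeled Bim-BH3 peptide control; higher means more loss of mP so more displacement of Bim peptide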
Mcl1-Bid inh: disrupts binding of human Mcl-1 to Bid peptide. Q07820. TR-FRET Mcl-1/Bid-Dy647 peptide binding, 1536-well. inhibition, % at 21.7 µM. 220,000 compounds, 0.97% hits;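 active = compounds that cut the binding signal by more than half at the single screening dose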;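 note: His-tagged Mcl-1 with europium anti-His antibody binding Bid BH3 peptide; 0% = Mcl-1 plus peptide wells and 100% = peptide-only wells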
The depositor's hits bear a star. Compounds with a hit are over-represented: about 2.3% of the library has one in this group of screens.

For O=C(Nc1ccc(O)cc1)C1CC=CCC1 (centres undefined) the results were BCLXL inh 6.6, GLD-1 RNA inh -3.0, Mcl-1 Bim block 6.0, Mcl1-Noxa inh 56.4*, MCL1-BIM inh 7.0 and Mcl1-Bid inh -59.1.
For CCCCn1c(N)c(N(Cc2ccccc2OC)C(=O)CN2C(=O)NC(C)(c3ccccc3)C2=O)c(=O)[nH]c1=O (centres undefined) the results were BCLXL inh -10.5, GLD-1 RNA inh 6.3 and MCL1-BIM inh -15.8.
`Cc1cc(C)cc(OCC(=O)OCC(=O)NC2CC2)c1` gave GLD-1 RNA inh 0.5.
For CCCCN1C(=O)C(=Nc2cccc3cnccc23)c2ccccc21 the results were BCLXL inh 3.6, GLD-1 RNA inh 3.5, Mcl-1 Bim block -7.0, Mcl1-Noxa inh 15.2, MCL1-BIM inh 3.1 and Mcl1-Bid inh -35.1.
`C=CCNC(=O)/C(C#N)=C/c1cn(-c2ccccc2)nc1-c1ccc(OC)c([N+](=O)[O-])c1` gave BCLXL inh 4.2, GLD-1 RNA inh 3.8, Mcl-1 Bim block -4.0, Mcl1-Noxa inh 15.2, MCL1-BIM inh 6.5 and Mcl1-Bid inh 58.3*.
`CN1/C(=C/C=C(C#N)C#N)C(C)(C)c2ccccc21` gave BCLXL inh 47.3*, GLD-1 RNA inh -113.7, Mcl-1 Bim block 0.0, Mcl1-Noxa inh 19.9, MCL1-BIM inh 13.2 and Mcl1-Bid inh -19.0.
`O=S(=O)(NCCc1ccncc1)c1ccc(F)cc1` gave BCLXL inh -3.9, GLD-1 RNA inh 2.1 and MCL1-BIM inh -7.4.
CCOc1ccc(CCNC(=O)CSCC(=O)Nc2cccc(C)c2)cc1OCC was read as BCLXL inh 0.0, GLD-1 RNA inh 0.4 and MCL1-BIM inh -1.5.
Screening O=C(CSc1nc2ccsc2c(=O)n1Cc1ccc(C(=O)O)cc1)NCC1CCCO1 (centres undefined) returned BCLXL inh 6.0, GLD-1 RNA inh 8.8, Mcl-1 Bim block 73.0*, Mcl1-Noxa inh 13.5, MCL1-BIM inh 3.6 and Mcl1-Bid inh 18.1.
CCOC(=O)CSc1nc(N)c(C#N)c(-c2ccc(OCC)cc2)c1C#N was read as BCLXL inh -2.6, GLD-1 RNA inh -3.3, Mcl-1 Bim block -1.0, Mcl1-Noxa inh -113.3, MCL1-BIM inh -2.4 and Mcl1-Bid inh -24.4.
`O=C(O)C(Cc1ccccc1)N1C(=O)/C(=C/C=C/c2ccco2)SC1=S` (centres undefined) gave Mcl1-Noxa inh 101.7* and Mcl1-Bid inh 98.1*.
COc1cccc(C(C(=O)NC2CCCC2)N(C(=O)c2ccco2)c2ccc(-n3cnnn3)c(C)c2)c1OC (centres undefined) was read as BCLXL inh 5.2, GLD-1 RNA inh -3.0, Mcl-1 Bim block -3.0, Mcl1-Noxa inh -13.1, MCL1-BIM inh 6.0 and Mcl1-Bid inh -3.7.
`N#Cc1nc(-c2ccc(OCc3ccc(Cl)cc3)cc2)oc1NCc1cccnc1` gave BCLXL inh 1.0, GLD-1 RNA inh 2.7, Mcl-1 Bim block 1.0, Mcl1-Noxa inh 56.9*, MCL1-BIM inh 4.5 and Mcl1-Bid inh 23.1.
Nc1ccc(C(=O)Nc2ccc(Nc3ccncc3)cc2)cc1 was read as BCLXL inh 6.3, GLD-1 RNA inh -0.3, Mcl1-Noxa inh -0.8, MCL1-BIM inh 4.7 and Mcl1-Bid inh 0.0.
O=C(NCc1ccc(F)cc1)C1CCCN1C(=O)NCc1ccccc1 (centres undefined) was read as BCLXL inh 0.6, GLD-1 RNA inh 3.8, Mcl-1 Bim block 1.0, Mcl1-Noxa inh 51.5*, MCL1-BIM inh -0.1 and Mcl1-Bid inh 1.9.
COc1ccc(C(=O)NC(CO)c2nnc(SCc3ccc(Cl)c(Cl)c3)n2C)cc1 (centres undefined) was read as BCLXL inh 3.9, GLD-1 RNA inh 1.3, Mcl-1 Bim block 41.0*, Mcl1-Noxa inh -0.1, MCL1-BIM inh 2.6 and Mcl1-Bid inh -3.3.
Screening CC1Cc2nc(SCC(=O)NCC3CCCO3)n(-c3ccc(F)cc3)c(=O)c2S1 (centres undefined) returned BCLXL inh 64.1*, GLD-1 RNA inh 0.0 and MCL1-BIM inh -1.2.
Screening O=c1[nH]c(CSc2ncnc3sc(-c4ccccc4)cc23)nc2ccccc12 returned BCLXL inh 0.2, GLD-1 RNA inh -6.1, Mcl1-Noxa inh 19.2, MCL1-BIM inh -6.9 and Mcl1-Bid inh 60.6*.
Screening CCOc1ccc(N2CC(C(=O)NNC(=O)c3ccc(Br)cc3)CC2=O)cc1 (centres undefined) returned BCLXL inh -4.3, GLD-1 RNA inh -7.0 and MCL1-BIM inh -3.4.
COc1ccc(C(=O)Nc2nc3cc(OC)c(OC)cc3c(=O)[nH]2)cc1 was read as BCLXL inh 4.3, GLD-1 RNA inh 8.2, Mcl-1 Bim block 10.0, Mcl1-Noxa inh -7.6, MCL1-BIM inh 5.2 and Mcl1-Bid inh 98.5*.
For Oc1cc2c(cc1C(c1ccc(Cl)c(Cl)c1)N1CCCC1)OCO2 (centres undefined) the results were Mcl-1 Bim block -3.0, Mcl1-Noxa inh 91.9* and Mcl1-Bid inh 94.4*.
Screening CCOc1ccc(CN2CCNC(=O)C2CC(=O)NCC2CCOCC2)cc1 (centres undefined) returned BCLXL inh 15.2, GLD-1 RNA inh 0.7 and MCL1-BIM inh 10.6.
`COc1ccc2c(c1)OCC1=C2CCC2(C)C(=O)CC=C12` (centres undefined) gave BCLXL inh 40.1*, GLD-1 RNA inh 39.3*, Mcl-1 Bim block -3.0, Mcl1-Noxa inh 0.8, MCL1-BIM inh 29.0 and Mcl1-Bid inh -18.8.
Screening COc1cccc(-c2nn(C)c3sc(C(=O)NCc4ccc5c(c4)OCO5)cc23)c1 returned BCLXL inh 2.5, GLD-1 RNA inh -4.2, Mcl-1 Bim block 0.0, Mcl1-Noxa inh -15.9, MCL1-BIM inh 3.6 and Mcl1-Bid inh -8.6.
`Cc1ccc(/C=N/NC(=O)c2ccc3nc[nH]c3c2)o1` gave BCLXL inh 7.4, GLD-1 RNA inh 4.5, Mcl1-Noxa inh 55.3*, MCL1-BIM inh 9.2 and Mcl1-Bid inh -7.5.
For COc1ccccc1NC(=O)C(=O)N/N=C/c1ccc([N+](=O)[O-])s1 the results were Mcl-1 Bim block 4.0, Mcl1-Noxa inh 92.5* and Mcl1-Bid inh 92.7*.
`Cc1cccc(NC(=O)CCS(=O)(=O)c2ccc3c(c2)NC(=O)CS3)n1` gave BCLXL inh 30.9*, GLD-1 RNA inh 23.1 and MCL1-BIM inh 35.0.
`COc1cc(C2C(C#N)=C(N)N(c3sc4c(c3C#N)CCCC4)C3=C2C(=O)CC(C)(C)C3)cc(OC)c1OC` (centres undefined) gave BCLXL inh 8.4, GLD-1 RNA inh -1.4, Mcl-1 Bim block 0.0, Mcl1-Noxa inh 10.4, MCL1-BIM inh 0.3 and Mcl1-Bid inh -29.3.
`CC(C(=O)OCC(=O)N1CCN(c2ccccc2)CC1)N1C(=O)c2ccccc2C1=O` (centres undefined) gave BCLXL inh 4.2, GLD-1 RNA inh -0.5 and MCL1-BIM inh 1.0.
Screening Cc1ccccc1NC(C)C(=O)N/N=C/c1c[nH]c2ccccc12 (centres undefined) returned BCLXL inh 2.7, GLD-1 RNA inh 9.4, Mcl-1 Bim block -1.0, Mcl1-Noxa inh 8.8, MCL1-BIM inh -1.5 and Mcl1-Bid inh -32.5.
CCOC(=O)N1CC=C2C(C#N)=C(N)C(C#N)(C#N)[C@H](c3ccc(OC(C)C)c(OCC)c3)[C@H]2C1 was read as BCLXL inh 6.8, GLD-1 RNA inh 0.6, Mcl-1 Bim block -1.0, Mcl1-Noxa inh 9.2, MCL1-BIM inh -6.7 and Mcl1-Bid inh -50.2.
CCOc1ccc(NC(c2ccccn2)c2oc(CO)cc(=O)c2O)cc1 (centres undefined) was read as BCLXL inh 22.9, GLD-1 RNA inh 23.9, Mcl-1 Bim block -4.0, Mcl1-Noxa inh 62.8*, MCL1-BIM inh 27.5 and Mcl1-Bid inh -73.3.

Assay outcomes as filed in PubChem BioAssay.
